# Reference: PubChem BioAssay
# Calls of active or inactive are those of the source.
# What was measured:
# [1] = A549 cell viability effects, profiling panel, calcein-AM fluorescence, 48 h, basal (AID 1162); details: higher = more signal
# [2] = adipocyte viability effects, profiling panel, cell-based, 3T3-L1 adipocytes, calcein-AM fluorescence, 48 h, basal (AID 1163); details: 3T3-L1 adipocytes viability, higher = more signal
# [3] = HepG2 cell viability effects, profiling panel, calcein-AM fluorescence, 48 h, basal (AID 1164); details: higher = more signal
# [4] = MM1S cell viability effects, profiling panel, calcein-AM fluorescence, 48 h, basal (AID 1165); details: higher = more signal;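 further: viability of MM1S multiple myeloma cells under basal unstimulated conditions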
# [5] = basal RPMI8226 viability, no added stimulus, profiling panel, cell-based, calcein-AM fluorescence, 48 h, PK04 Diversity Set (AID 1166); details: RPMI8226 myeloma viability, higher = more signal;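 further: cells grown under basal conditions without added stimulus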
# [6] = basal HepG2 mitochondrial membrane potential changes, profiling panel, cell-based, JC-1 fluorescence, 24 h, 100 nL compound (AID 1167); details: higher = more signal
# [7] = basal 3T3-L1 adipocyte mitochondrial potential changes, profiling panel, cell-based, JC-1 fluorescence, 3T3-L1 adipocytes, 24 h, 100 nL compound (AID 1168); details: JC-1 mitochondrial fluorescence, higher = more signal, called active from +8 up or from −8 down
# [8] = basal RPMI8226 mitochondrial membrane potential changes, profiling panel, cell-based, JC-1 fluorescence, 24 h, 100 nL compound (AID 1169); details: RPMI8226 myeloma, JC-1 mitochondrial potential fluorescence, higher = more signal
# [9] = basal MM1S mitochondrial membrane potential changes, profiling panel, cell-based, JC-1 fluorescence, 24 h, 100 nL compound (AID 1170); details: higher = more signal
# [10] = A549 lung cancer cell viability effects, profiling panel, resazurin fluorescence, 24 h, PK04 Diversity Set (AID 1171); details: higher = more signal, called active from +8 up or from −8 down
# Further: test concentration not given here.
SMILES,z-score [1],z-score [2],z-score [3],z-score [4],z-score [5],z-score [6],z-score [7],z-score [8],z-score [9],z-score [10]
COCCOC(=O)N1C(=O)[C@@]2(c3cc(C#CCC(C(=O)OC)C(=O)OC)ccc31)[C@H](C(=O)N1CCCCCCC1)[C@H]1C(=O)O[C@H](c3ccccc3)[C@H](c3ccccc3)N1[C@@H]2c1ccc(O)cc1,-0.0336,1.25,-0.125,-0.575,-1.39,0.503,1.1 (inactive),0.439,0.579,0.616 (inactive)
C=CCC(OC(C)=O)[C@@H]1[C@@H](N(Cc2cc3ccccc3o2)C(=O)Cc2ccc(OC)cc2)c2cc(OCCCO)ccc2N1C(=O)c1ccc(-c2ccccc2)cc1 (stereo not given in full),0.328,1.05,0.228,-0.841,-1.82,3.42,0.182 (inactive),-0.392,0.415,-0.451 (inactive)
C#CCOC(=O)N[C@H](C=CCCCC)c1ccccc1,-1.18,-0.115,-0.517,-0.334,-0.508,1.47,-0.62 (inactive),0.15,0.0811,-0.28 (inactive)
CN1C(=O)C2C=CC(C(O)c3ccc(F)cc3)N(N3CCCCC3)C2C1=O (stereo not given),-1.1,-1.24,-0.572,-1.05,0.0924,-1.43,-0.487 (inactive),0.00989,-0.118,-0.707 (inactive)
CC(C)c1ccc(NN2C(C(O)c3cccs3)C=CC3C(=O)N(c4ccccc4)C(=O)C32)cc1 (stereo not given),-0.869,-0.986,-0.245,-0.639,-0.476,-2.91,-1.73 (inactive),0.183,0.491,-0.28 (inactive)
CCCC=C(CCC)[C@@H](NS(=O)(=O)c1ccccc1)c1ccc(C(F)(F)F)cc1,-2.27,-0.287,-2.34,-2.55,-4.06,-3.56,-0.634 (inactive),-0.981,-2.47,-0.795 (inactive)
COC(=O)[C@@]1(Cc2ccccc2)[C@H]2c3cc(C(=O)N4CCCC4)n(Cc4ccc(OC(F)(F)F)cc4)c3C[C@H]2CN1C(=O)c1ccccc1,-0.975,-0.8,-1.56,-1.89,-2.47,1.77,-1.42 (inactive),-0.717,-0.934,-1.46 (inactive)
COCCCNC(=O)[C@]1(CCS(=O)(=O)c2ccccc2)N=C(c2ccc(OCCCO)cc2)O[C@@H]1c1ccccc1,1.73,0.151,0.9,-0.223,-0.7,2.64,0.0968 (inactive),-0.74,-0.801,-0.243 (inactive)
COCCOC(=O)N1C(=O)[C@@]2(c3ccccc31)[C@H](c1ccccc1OCCO)N1[C@H](c3ccccc3)[C@H](c3ccccc3)OC(=O)[C@H]1[C@@H]2C(=O)N1CCc2cc(OC)c(OC)cc2C1,-0.322,1.09,-0.628,-1.87,-1.49,0.822,0.977 (inactive),-0.337,-0.582,-0.395 (inactive)
C=C(C(=O)CC[C@H](OC(=O)c1cccnc1)c1ccc(OCCO)cc1)C(C)C,-0.328,0.165,-0.823,-3.3,-1.75,0.149,-0.00639 (inactive),-0.634,-1.45,-0.569 (inactive)
COC(=O)c1ccc(OC)c(/C=C\CC(CCc2ccccc2)OC(C)=O)c1 (stereo not given),-0.349,-0.191,-0.349,-1.35,0.346,-1.3,-0.459 (inactive),-0.48,0.893,0.671 (inactive)
COC(=O)[C@]1(Cc2ccccc2CN=[N+]=[N-])N=C(c2ccc(OCCCO)cc2)O[C@@H]1c1ccccc1CN=[N+]=[N-],-3.46,0.766,-4.79,-3.67,-4.08,0.344,0.24 (inactive),-1.07,-2.47,-3.05 (inactive)
COc1ccc(C#Cc2ccc3c(c2)[C@]2(C(=O)N3)[C@H](c3ccc(OCCO)cc3)N3[C@H](c4ccccc4)[C@H](c4ccccc4)OC(=O)[C@H]3[C@@H]2C(=O)N2CCN(c3ncccn3)CC2)cc1,-0.446,1.15,-0.646,0.496,-0.106,-0.851,4.27 (inactive),-0.507,-0.816,1.32 (inactive)
Cc1ccc(C(C)CC(O)C2C=CC3C(=O)N(Cc4ccccc4)C(=O)C3N2n2cnnc2)o1 (stereo not given),-0.732,-0.126,-0.705,-0.427,-1.63,-0.254,-1.24 (inactive),-0.168,1.24,-1.34 (inactive)
NC(=O)NCC#Cc1ccc2c(c1)[C@]1(C(=O)N2)[C@H](c2ccc(O)cc2)N2[C@H](c3ccccc3)[C@H](c3ccccc3)OC(=O)[C@H]2[C@@H]1C(=O)NC[C@H](O)c1ccccc1,0.544,0.192,-0.0875,-0.106,0.0231,0.163,-0.0491 (inactive),-0.888,0.481,0.716 (inactive)
CC(C)(C)N1CC=CC23O[C@@H]4C=CCCOC(=O)C4[C@H]2C(=O)N(CCCO)[C@@H]3C1=O (stereo not given in full),0.28,1.75,0.15,-0.685,-0.783,-1.26,0.514 (inactive),0.846,-0.0658,-1.22 (inactive)
C=CCC(OC(C)=O)[C@@H]1[C@@H](N(Cc2ccc(-c3ccccc3)cc2)C(=O)c2cccc3ccccc23)c2cc(OCCCO)ccc2N1C(=O)c1ccc2ccccc2n1 (stereo not given in full),0.479,0.522,0.833,-0.318,0.116,3.07,0.0656 (inactive),-0.0127,0.506,0.131 (inactive)
CN(C)CCCN1C(=O)[C@@]2(Cc3ccccc31)c1ccccc1C(=O)N(Cc1ccccc1)[C@H]2c1ccc(CO)cc1,0.483,1.16,0.128,0.38,-2.79,0.343,-0.407 (inactive),-0.484,-1.28,0.726 (inactive)
C[N+](C)(C)CCCC[C@@H]1NC(=O)[C@@H]2C[C@H](C(=O)NCCCCCNC(=O)CS)[C@H](c3cccc(OCCO)c3)N2C1=O,0.884,-0.0052,0.289,-0.0724,-1.31,1.8,-0.364 (inactive),0.245,-0.243,0.764 (inactive)
CCCCC(O)C1C=CC2C(=O)N(Cc3ccccc3)C(=O)C2N1n1cnnc1 (stereo not given),-1.15,0.845,-0.189,0.179,-0.458,0.135,-0.942 (inactive),-0.874,-1.26,0.164 (inactive)
O=C1N(CCS(=O)(=O)c2ccccc2)c2ccccc2[C@H]2OC(c3ccc(OCCCO)cc3)=N[C@@]12CCS(=O)(=O)c1ccccc1,0.571,0.771,0.504,0.201,-0.0504,-0.38,2.29 (inactive),-0.371,-1.23,0.789 (inactive)
C=C(COC)/C(=C/C[C@@H](OC(=O)c1ccncc1)c1cccc(OCCO)c1)c1cc(C(=O)OC)ccc1OC,-0.637,-0.628,-1.45,-2.22,-2.37,1.37,-0.109 (inactive),-0.574,-1.26,-1.8 (inactive)
COC(=O)[C@@]1(Cc2ccc(F)cc2)[C@H]2c3cc(C(=O)N4CCCC4)n(Cc4ccccc4)c3C[C@H]2CN1C(=O)c1ccccc1,-0.858,-0.273,-0.579,-2.1,-4.11,0.49,-0.76 (inactive),-0.104,-0.759,0.0314 (inactive)
CC1(C)[C@@H]2CC(C(O)C3C=CC4C(=O)N(c5ccccc5)C(=O)C4N3Nc3ccccc3F)=C[C@@H]1C2 (stereo not given in full),0.604,-0.297,-0.0679,0.848,0.219,-0.424,-1.07 (inactive),0.157,-1.41,1.01 (inactive)
O=C1O[C@H](c2ccccc2)[C@H](c2ccccc2)N2[C@H]1[C@@H](C(=O)N1CCN(c3ncccn3)CC1)[C@]1(C(=O)Nc3ccc(C#CCCO)cc31)[C@H]2c1ccc(OCCO)cc1,-0.696,0.404,-0.53,-1.04,-0.284,-0.838,0.717 (inactive),-0.883,-0.386,0.978 (inactive)
CCC[C@@H]1C[C@@]1(CCC)[C@@H](NC(=O)c1cccs1)c1ccc(Cl)cc1,-0.162,-0.608,-0.892,-2.77,-4.78,-0.52,0.028 (inactive),-0.000314,-0.386,4.94 (inactive)
O=C1C2C=CC(C(O)c3ccc(Br)cc3)N(Nc3ccccc3)C2C(=O)N1c1ccccc1 (stereo not given),-1.17,-1.45,-0.5,-1.27,0.134,-1.92,-0.711 (inactive),-0.163,-0.0898,-0.201 (inactive)
COCCCNC(=O)[C@@]1(Cc2ccccc2N=[N+]=[N-])N=C(c2ccc(OCCCO)cc2)O[C@H]1c1ccccc1CN=[N+]=[N-],-0.603,1.66,-0.456,-1.72,-3.93,3.03,0.557 (inactive),-1.21,-0.593,-1.92 (inactive)
O=C1c2ccccc2C(=O)C2CC([C@H]3Oc4ccccc4S(=O)(=O)N4CCC[C@@H]34)=CCC12 (stereo not given in full),0.242,0.703,1.13,-2.53,-0.0759,0.786,0.0775 (inactive),-0.667,-0.852,0.178 (inactive)
